Source: PubChem BioAssay
This is a sample that favours compounds with a hit; in the whole collection about 2.5% have one here.
p97 ATPase inh: human p97 ATPase inhibition | P55072 | recombinant p97 ATPase, Kinase-Glo ATP luminescence, 3 h | inhibition, % at 8 µM | 220,000 compounds, 0.42% hits | AID 1481; in the data active = inhibition above about 15%;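 also: 0% = DMSO vehicle and 100% = wells lacking enzyme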
Target sequence (P55072 whole entry, looked up): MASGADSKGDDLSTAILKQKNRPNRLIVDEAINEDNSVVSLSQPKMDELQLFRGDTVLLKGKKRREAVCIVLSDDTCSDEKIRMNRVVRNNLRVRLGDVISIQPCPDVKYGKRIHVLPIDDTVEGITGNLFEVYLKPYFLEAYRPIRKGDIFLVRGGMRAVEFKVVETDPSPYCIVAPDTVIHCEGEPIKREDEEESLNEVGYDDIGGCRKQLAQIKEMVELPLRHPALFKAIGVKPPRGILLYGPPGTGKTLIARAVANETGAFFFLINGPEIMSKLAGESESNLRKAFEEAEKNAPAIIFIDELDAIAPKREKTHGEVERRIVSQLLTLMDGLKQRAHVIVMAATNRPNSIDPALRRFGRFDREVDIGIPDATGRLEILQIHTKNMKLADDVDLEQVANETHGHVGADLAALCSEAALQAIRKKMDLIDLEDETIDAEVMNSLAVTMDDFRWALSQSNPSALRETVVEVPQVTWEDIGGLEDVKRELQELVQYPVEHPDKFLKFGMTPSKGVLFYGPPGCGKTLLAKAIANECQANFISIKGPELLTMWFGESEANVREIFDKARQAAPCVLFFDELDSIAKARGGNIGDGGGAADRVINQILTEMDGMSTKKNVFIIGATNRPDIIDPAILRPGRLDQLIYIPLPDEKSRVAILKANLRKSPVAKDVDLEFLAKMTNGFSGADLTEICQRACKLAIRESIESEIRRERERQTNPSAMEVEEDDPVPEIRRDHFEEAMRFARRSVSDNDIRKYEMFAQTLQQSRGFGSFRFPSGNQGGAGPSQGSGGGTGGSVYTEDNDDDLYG
G6PDH CS: counter-screen for G6PDH assay hits: L. mesenteroides G6PDH inhibition; AID 1020; Purified L. mesenteroides G6PDH, diaphorase/resazurin coupled fluorescence, 45 min; 200,000 compounds, 0.12% hits; inhibition, % at 5 µM; in the data active = inhibition above about 50%
UBC9 SUMO inh: inhibitors of human SUMOylation (UBC9); P63279; HTRF SUMOylation assay, SAE1/SAE2 + UBC9, in vitro; inhibition, % at 35 µM; 290,000 compounds, 0.36% hits; in the data active = inhibition above about 50%, passing the limit was not always enough
HDAC3 inhib: human HDAC3 inhibition; recombinant HDAC3, fluorogenic peptide/trypsin coupled, fluorescence; 320,000 compounds, 0.15% hits; O15379; AID 2718; inhibition, % at 8.3 µM; in the data active = inhibition above about 26%, passing the limit was not always enough
PHOSPHO1 inh: PHOSPHO1 (human) inhibition; Q8TCT1; recombinant PHOSPHO1, absorbance phosphatase assay; inhibition, % at 13.3 µM; 290,000 compounds, 1.1% hits; AID 1565; in the data active = inhibition above about 60%
M18AAP inhibitor: PfM18AAP enzyme inhibition | inhibition, % at 7.35 µM | 290,000 compounds, 1.2% hits | recombinant PfM18AAP, H-Glu-NHMec fluorogenic cleavage;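 active = inhibition above the campaign mean inhibition over all tested compounds plus 3 SD, cut at about 28% in these data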;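 also: 0% = plate median of test compound wells and 100% = 2 mM ZnCl2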
Starred values were filed as active, the others as inactive; u = inconclusive; x = no result shown.

SMILES	p97 ATPase inh	G6PDH CS	UBC9 SUMO inh	HDAC3 inhib	PHOSPHO1 inh	M18AAP inhibitor
COCC(=O)N1CCCC(C(=O)c2ccc(-c3ccccc3)c(F)c2)C1 (centres undefined)	-2.4	13.6	7.8	11.2	62.8*	-6.8
CCOC(=O)c1c(C)[nH]c(N=Nc2ccc(C)cc2C)c1C	-9.5	7.1	6.8	-4.3	64.8*	-10.7
CC(=O)c1cc2c(=O)c3ccccc3oc2nc1C	1.2	x	x	-3.4	x	3.8
N#CC(c1nc2ccccc2nc1N1CCCCC1)S(=O)(=O)c1ccc(Cl)cc1 (centres undefined)	x	7.9	74.9*	x	-41.5	x
OCCn1c(-c2ccc(F)cc2)csc1=Nc1ccccc1	2.7	-4.1	13.1	2.6	-0.3	40.5*
CCOC(=O)CC(NC(=O)c1cc2cccc(OC)c2oc1=O)c1ccc(OC)cc1 (centres undefined)	x	x	12.0	-0.6	31.6	4.2
Cc1ccc(NC(=S)Nc2cccc3cnccc23)cc1	4.8	32.5	99.8*	2.7	51.9	20.8
C=CCn1c(-c2cccc3ccccc23)n[nH]c1=S	4.0	1.0	10.4	-9.1	95.0*	19.8
COc1ccc(-c2nnc(SCC(=O)NC(=O)Cc3ccccc3)n2C)cc1	x	x	x	-3.8	x	x
O=C(O)C(Cc1c[nH]c2ccccc12)N1C(=O)C2C3c4ccccc4C(c4ccccc43)[C@@H]2C1=O (some centres undefined)	5.2	x	15.4	-2.2	11.6	2.9
O=C(NCc1n[nH]c(=S)n1-c1ccccc1)c1cccs1	-2.1	6.4	8.7	7.6	-95.9	28.3*
CCOc1ccc(CCNC(=O)c2cc([N+](=O)[O-])ccc2N2CCOCC2)cc1OCC	x	x	14.4	2.1	62.8*	1.9
Cc1ccc2c(c1)N=C(c1ccc(Cl)cc1)CO2	-9.7	0.9	-3.5	9.8	15.0	29.1*
Nc1ccc(-c2nc3cc(N)ccc3n2CCO)cc1	-1.0	x	u	-74.2	-4.9	1.6
O=C(NCCO)Nc1ccc2nc(-c3ccco3)c(-c3ccco3)nc2c1	44.2*	30.7	98.1*	x	1.7	36.6*
C/C(=N/NS(=O)(=O)c1cc(C)ccc1C)c1ccncc1	x	x	5.8	1.5	51.4	30.6*
Cc1ccc(O)c(N/C=C/C(=O)c2ccc(F)cc2)c1	x	x	-11.4	1.1	8.8	28.4*
O=C(CSc1ccccn1)N1CCN(c2ccccc2)CC1	2.9	-9.7	1.4	-5.0	-4.0	2.3
CCN(c1ccccc1C(=O)O)S(=O)(=O)c1ccc2[nH]c(=O)[nH]c2c1	x	x	17.2	-2.5	15.0	-5.9
CCN(CC(=O)Nc1ccc(NC(C)=O)cc1)C(=O)c1ccccc1SCC(=O)N1CCCC1	x	x	x	-4.8	x	x
CC(Oc1ccc2ccc(=O)oc2c1)C(=O)NC1CC(C)(C)NC(C)(C)C1 (centres undefined)	x	x	1.1	-8.8	52.8	-4.3
COc1ccc(N2CC(C(=O)Nc3ccccc3N3CCCC3)CC2=O)c(OC)c1 (centres undefined)	x	x	x	-20.5	x	x
CCCCN(C(=O)c1cc2c(s1)CCC2)c1c(N)n(CCCC)c(=O)[nH]c1=O	x	x	x	-1.4	x	x
CCOC(=O)Cc1nnc(NC(=O)CSc2nnc3c4ccccc4n(C(C)C)c3n2)s1	4.4	-16.0	2.9	6.7	-3.3	8.9
O=C(CN1CCOc2ccccc21)NCc1ccco1	-6.1	12.3	19.5	-4.4	26.1	9.1
SMILES	p97 ATPase inh	G6PDH CS	UBC9 SUMO inh	HDAC3 inhib	PHOSPHO1 inh	M18AAP inhibitor
COc1ccc(NC(=S)NNC(=O)Cn2nc([N+](=O)[O-])cc2C)cc1	2.8	1.8	0.0	2.6	79.2*	11.7
O=S1(=O)N=C(SCCO)c2ccccc21	4.2	2.9	23.6	5.7	92.2*	-3.5
Cc1cccc(NC(=O)C(Cc2ccccc2)c2nn[nH]n2)c1C (centres undefined)	x	x	-1.2	-0.3	3.1	-9.1
O=C(O)CCN1C(=O)/C(=C/c2ccc(-c3nc4ccccc4s3)o2)SC1=S	2.8	2.7	45.8	18.2	101.1*	8.1
COc1ccc(C(=O)Oc2ccc3oc(=O)sc3c2)cc1	0.1	-1.2	2.1	-7.8	94.5*	15.0
N#Cc1ccc(-c2ccc(Cl)cc2)nc1SCC(=O)c1cccc(Cl)c1	0.3	0.3	12.8	-1.6	75.5*	-8.7
Cc1ccccc1-n1c(SCC(=O)N(C)C2CCS(=O)(=O)C2)nnc1-c1ccncc1 (centres undefined)	4.7	4.8	1.1	7.7	21.9	2.8
CCCCNC(=O)Nc1ncn[nH]1	6.1	x	16.7	2.6	20.3	29.0*
O=C(Oc1csc(=S)n1C(=O)c1ccccc1)c1ccccc1	4.5	-5.6	13.2	36.6*	83.3*	6.6
C[C@]12CC[C@@H]3c4cc(O)c(O)cc4CC[C@H]3[C@@H]1CC[C@@H]2O	8.6	29.2	4.6	-3.2	27.7	67.4*
COC(=O)Cc1c(C)nc2nc(NCc3ccc(Cl)cc3)[nH]n2c1=O	5.3	23.8	-13.4	0.7	80.2*	0.4
C[N+]1=C2CCCCCN2C(O)(c2ccccc2)C1 (centres undefined)	3.6	3.1	-4.9	2.4	86.0*	-2.9
Cc1cc([N+](=O)[O-])nn1CC(=O)N/N=C/c1ccccc1F	7.2	x	3.2	0.0	-1.2	0.8
COc1ccc(/C(C)=N/Nc2ccc(C(=O)O)cc2)c(OC)c1	2.6	7.8	8.0	1.7	6.3	28.5*
COCCNc1nc2nonc2nc1NC(C)c1ccccc1Cl (centres undefined)	-0.9	4.3	8.4	-0.9	60.1*	-2.7
Cc1ccccc1OCC(=O)Nc1ccc(C(=O)Nc2ccccc2C(=O)O)cc1	x	x	4.1	0.1	25.0	2.2
CCN(CC)CCNC(=O)CNC(=O)c1nn(-c2ccc(OC)cc2OC)c(=O)c2ccccc12	x	x	-11.5	2.9	9.8	-11.3
CCN(c1cccc(C)c1)S(=O)(=O)c1ccc(-c2ccc(=O)[nH]n2)o1	x	x	0.8	0.6	-1.2	5.3
COc1ccc(N2CCN(CC(=O)N3c4ccccc4CC3C)CC2)cc1 (centres undefined)	x	x	-2.8	-1.5	-24.9	11.6
Nc1c(C(=O)N2CCOCC2)sc(=S)n1-c1ccccc1	1.1	-25.0	-6.5	-0.3	96.8*	-22.6
Nn1c(Cc2cccc3ccccc23)nnc1SCn1nnc2ccccc2c1=O	4.2	-2.0	12.7	-7.9	87.4*	11.3
C[N+](C)(CCOc1ccccc1)Cc1ccccc1 (tested in a mixture with another compound)	x	x	24.4	-1.5	-9.0	17.5
O=C(CNc1cccc(S(=O)(=O)N2CCOCC2)c1)Nc1ccccc1F	x	x	-9.5	2.6	-6.2	0.2
CCc1ccc(N(C(=O)c2snc(C(N)=O)c2N)C(C(=O)NC2CCCC2)c2ccncc2)cc1 (centres undefined)	x	x	6.5	-9.1	46.2	3.7
CCN(CC)c1ccc(C=Nc2cc(C)ccc2C)c(O)c1	4.3	2.3	18.3	2.7	-0.3	4.8
CC(C)c1ccc(C(=O)NNC(=O)C2C3CCC(C3)C2C(=O)O)cc1 (centres undefined)	x	x	-0.8	4.8	26.5	0.4
COc1ccccc1-n1nnnc1SCC(=O)Nc1ccc(C)c(N)c1	x	x	-12.0	1.2	4.7	-21.2
Cc1cccc(Nc2nc(OCC#N)nc(N(C)C)n2)c1	x	x	3.6	-1.0	24.3	-1.4
COc1cccc2c(SCC(=O)N/N=C/c3ccccc3)cc(C)nc12	-0.8	-22.5	20.5	-1.4	-38.9	3.3
COc1ccc2c(c1)c(C(=O)N/N=C/c1ccc(Br)cc1)c(C)n2C	0.2	x	4.1	2.6	12.3	-15.8
